Results taken from ChEMBL document CHEMBL2218924, “A broad activity screen in support of a chemogenomic map for kinase signalling research and drug discovery” (Biochem J, 2013).

Columns and labels:
[1] = biological target: Serine/threonine-protein kinase PAK 4 (Homo sapiens) (UniProt O96013); settings: at 1 µM
[2] = biological target: Serine/threonine-protein kinase PAK 4 (Homo sapiens) (UniProt O96013); settings: at 10 µM
[3] = biological target: Serine/threonine-protein kinase PAK 5 (Homo sapiens) (UniProt Q9P286); settings: at 1 µM
[4] = biological target: Serine/threonine-protein kinase PAK 5 (Homo sapiens) (UniProt Q9P286); settings: at 10 µM
[5] = biological target: Activated CDC42 kinase 1 (Homo sapiens) (UniProt Q07912); settings: at 1 µM
Sequence of Activated CDC42 kinase 1 (Homo sapiens) (Q07912 whole entry, looked up): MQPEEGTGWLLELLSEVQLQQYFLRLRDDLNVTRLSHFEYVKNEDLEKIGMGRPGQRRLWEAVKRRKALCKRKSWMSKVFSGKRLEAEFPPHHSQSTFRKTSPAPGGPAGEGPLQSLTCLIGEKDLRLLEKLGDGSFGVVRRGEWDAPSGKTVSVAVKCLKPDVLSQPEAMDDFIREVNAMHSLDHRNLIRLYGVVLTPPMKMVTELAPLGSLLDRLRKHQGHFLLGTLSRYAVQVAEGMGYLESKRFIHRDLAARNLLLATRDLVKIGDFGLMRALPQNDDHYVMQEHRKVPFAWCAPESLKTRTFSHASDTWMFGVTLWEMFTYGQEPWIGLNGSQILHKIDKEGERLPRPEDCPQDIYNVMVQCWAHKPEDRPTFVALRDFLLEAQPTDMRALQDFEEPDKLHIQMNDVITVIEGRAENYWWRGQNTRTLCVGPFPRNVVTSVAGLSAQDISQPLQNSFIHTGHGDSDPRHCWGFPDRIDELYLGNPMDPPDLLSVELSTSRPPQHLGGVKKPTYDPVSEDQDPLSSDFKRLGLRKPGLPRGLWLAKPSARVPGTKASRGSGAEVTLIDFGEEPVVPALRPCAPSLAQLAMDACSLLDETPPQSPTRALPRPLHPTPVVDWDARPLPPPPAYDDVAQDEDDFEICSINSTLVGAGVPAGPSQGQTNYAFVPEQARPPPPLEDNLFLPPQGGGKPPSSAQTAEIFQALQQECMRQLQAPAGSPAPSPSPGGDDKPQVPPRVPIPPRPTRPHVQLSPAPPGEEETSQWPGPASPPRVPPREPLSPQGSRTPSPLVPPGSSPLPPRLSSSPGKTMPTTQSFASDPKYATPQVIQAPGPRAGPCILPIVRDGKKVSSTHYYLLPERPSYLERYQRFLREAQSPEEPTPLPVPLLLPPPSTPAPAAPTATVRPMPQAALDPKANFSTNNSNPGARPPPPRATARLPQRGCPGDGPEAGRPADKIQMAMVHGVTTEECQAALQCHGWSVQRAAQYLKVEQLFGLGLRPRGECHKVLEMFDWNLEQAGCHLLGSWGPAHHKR

[6] = biological target: Activated CDC42 kinase 1 (Homo sapiens) (UniProt Q07912); settings: at 10 µM
[7] = biological target: ALK tyrosine kinase receptor (Homo sapiens) (UniProt Q9UM73); settings: at 1 µM
[8] = biological target: ALK tyrosine kinase receptor (Homo sapiens) (UniProt Q9UM73); settings: at 10 µM
[9] = biological target: T1, Activin receptor type-1B (Homo sapiens) (UniProt P36896); settings: at 10 µM
T1 sequence (whole entry): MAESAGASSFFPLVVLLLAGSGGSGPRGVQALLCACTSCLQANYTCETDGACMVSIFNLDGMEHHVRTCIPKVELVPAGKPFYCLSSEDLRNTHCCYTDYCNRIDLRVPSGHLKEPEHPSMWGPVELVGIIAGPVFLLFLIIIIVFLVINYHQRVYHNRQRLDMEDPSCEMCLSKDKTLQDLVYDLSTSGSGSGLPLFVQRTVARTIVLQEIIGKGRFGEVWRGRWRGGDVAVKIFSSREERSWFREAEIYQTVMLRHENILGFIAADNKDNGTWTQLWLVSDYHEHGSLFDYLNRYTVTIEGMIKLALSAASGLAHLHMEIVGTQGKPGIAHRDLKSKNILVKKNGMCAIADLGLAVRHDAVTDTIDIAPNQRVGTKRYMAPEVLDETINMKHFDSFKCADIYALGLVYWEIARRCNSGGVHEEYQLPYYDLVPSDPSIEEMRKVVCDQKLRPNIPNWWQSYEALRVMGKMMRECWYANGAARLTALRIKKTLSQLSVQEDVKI

[10] = biological target: T2, AMP-activated protein kinase (AMPK) alpha-1/beta-1/gamma-1 (Homo sapiens) (UniProt P54619+Q9Y478+Q13131); settings: at 1 µM
T2 sequence (P54619 whole entry): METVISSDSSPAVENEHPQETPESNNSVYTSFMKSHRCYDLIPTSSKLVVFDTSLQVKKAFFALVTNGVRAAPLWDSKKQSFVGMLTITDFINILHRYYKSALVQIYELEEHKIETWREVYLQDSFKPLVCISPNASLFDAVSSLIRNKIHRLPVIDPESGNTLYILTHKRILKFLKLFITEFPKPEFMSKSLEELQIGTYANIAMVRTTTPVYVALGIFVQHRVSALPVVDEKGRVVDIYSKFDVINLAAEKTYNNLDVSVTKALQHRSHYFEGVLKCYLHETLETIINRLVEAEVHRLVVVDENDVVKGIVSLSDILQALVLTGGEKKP
T2 sequence (Q13131 whole entry partner): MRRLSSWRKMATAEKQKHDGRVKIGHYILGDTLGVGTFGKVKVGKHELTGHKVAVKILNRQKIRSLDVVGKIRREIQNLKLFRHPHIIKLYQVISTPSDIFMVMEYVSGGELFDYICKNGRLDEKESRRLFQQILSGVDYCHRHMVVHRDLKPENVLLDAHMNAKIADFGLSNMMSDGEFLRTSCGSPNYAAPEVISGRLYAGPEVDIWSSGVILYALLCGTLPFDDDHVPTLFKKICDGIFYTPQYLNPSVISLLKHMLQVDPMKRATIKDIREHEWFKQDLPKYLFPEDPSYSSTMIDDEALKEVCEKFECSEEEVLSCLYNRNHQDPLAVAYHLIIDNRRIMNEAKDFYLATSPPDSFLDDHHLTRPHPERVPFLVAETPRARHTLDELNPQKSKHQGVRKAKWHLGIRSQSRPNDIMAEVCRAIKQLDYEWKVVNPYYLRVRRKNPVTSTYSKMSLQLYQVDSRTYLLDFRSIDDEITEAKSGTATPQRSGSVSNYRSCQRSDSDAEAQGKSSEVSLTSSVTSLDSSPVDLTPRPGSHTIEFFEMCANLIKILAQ
T2 sequence (Q9Y478 2-270 partner limits assumed): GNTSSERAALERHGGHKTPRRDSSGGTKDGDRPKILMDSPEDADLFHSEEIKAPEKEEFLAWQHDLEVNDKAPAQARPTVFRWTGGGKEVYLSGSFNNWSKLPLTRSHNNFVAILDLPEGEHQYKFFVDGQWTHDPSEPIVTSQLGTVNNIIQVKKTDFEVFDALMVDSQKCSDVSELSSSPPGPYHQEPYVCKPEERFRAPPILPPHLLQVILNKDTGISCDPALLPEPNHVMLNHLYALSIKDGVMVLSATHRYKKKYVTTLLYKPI

[11] = biological target: T2, AMP-activated protein kinase (AMPK) alpha-1/beta-1/gamma-1 (Homo sapiens); settings: at 10 µM
[12] = biological target: T3, NUAK family SNF1-like kinase 1 (Homo sapiens) (UniProt O60285); settings: at 1 µM
T3 sequence (whole entry): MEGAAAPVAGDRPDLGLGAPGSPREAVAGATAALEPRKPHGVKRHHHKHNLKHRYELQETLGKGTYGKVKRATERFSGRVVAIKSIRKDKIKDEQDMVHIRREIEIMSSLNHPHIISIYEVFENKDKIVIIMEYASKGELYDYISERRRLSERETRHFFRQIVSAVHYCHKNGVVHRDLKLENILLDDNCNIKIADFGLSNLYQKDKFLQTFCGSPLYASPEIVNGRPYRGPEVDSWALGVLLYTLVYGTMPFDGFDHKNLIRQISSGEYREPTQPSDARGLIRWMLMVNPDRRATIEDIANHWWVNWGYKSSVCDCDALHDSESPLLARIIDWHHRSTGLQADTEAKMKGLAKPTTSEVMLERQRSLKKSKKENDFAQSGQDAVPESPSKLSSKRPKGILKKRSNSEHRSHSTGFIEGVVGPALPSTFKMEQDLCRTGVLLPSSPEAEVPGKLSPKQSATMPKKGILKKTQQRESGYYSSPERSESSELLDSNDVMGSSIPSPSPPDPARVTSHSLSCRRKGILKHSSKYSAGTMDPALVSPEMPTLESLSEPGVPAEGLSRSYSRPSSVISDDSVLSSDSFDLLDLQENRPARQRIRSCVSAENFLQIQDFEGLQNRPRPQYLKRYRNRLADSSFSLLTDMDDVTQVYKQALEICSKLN

[13] = biological target: T3, NUAK family SNF1-like kinase 1 (Homo sapiens); settings: at 10 µM
[14] = biological target: Serine/threonine-protein kinase PAK 6 (Homo sapiens) (UniProt Q9NQU5); settings: at 1 µM
Sequence of Serine/threonine-protein kinase PAK 6 (Homo sapiens) (Q9NQU5 whole entry, looked up, the tested form may be a part): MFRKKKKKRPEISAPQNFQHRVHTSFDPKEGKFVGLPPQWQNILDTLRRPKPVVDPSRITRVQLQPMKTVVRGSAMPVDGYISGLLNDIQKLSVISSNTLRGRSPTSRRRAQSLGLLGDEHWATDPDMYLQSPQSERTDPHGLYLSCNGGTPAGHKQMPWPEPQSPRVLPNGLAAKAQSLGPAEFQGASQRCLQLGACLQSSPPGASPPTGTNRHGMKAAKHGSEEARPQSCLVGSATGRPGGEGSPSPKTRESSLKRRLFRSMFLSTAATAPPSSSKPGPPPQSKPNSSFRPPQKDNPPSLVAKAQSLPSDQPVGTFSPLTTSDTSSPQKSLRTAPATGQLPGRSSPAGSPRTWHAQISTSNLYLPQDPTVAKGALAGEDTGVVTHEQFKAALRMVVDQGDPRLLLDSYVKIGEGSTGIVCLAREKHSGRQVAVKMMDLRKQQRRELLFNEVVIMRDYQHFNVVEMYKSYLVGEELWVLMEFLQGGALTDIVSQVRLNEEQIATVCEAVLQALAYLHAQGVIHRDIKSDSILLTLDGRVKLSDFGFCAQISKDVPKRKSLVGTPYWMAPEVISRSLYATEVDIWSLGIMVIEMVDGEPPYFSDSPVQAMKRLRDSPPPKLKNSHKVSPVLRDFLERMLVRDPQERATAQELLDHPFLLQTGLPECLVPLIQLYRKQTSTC

[15] = biological target: Serine/threonine-protein kinase PAK 6 (Homo sapiens) (UniProt Q9NQU5); settings: at 10 µM
[16] = biological target: PAS domain-containing serine/threonine-protein kinase (Homo sapiens) (UniProt Q96RG2); settings: at 10 µM
Sequence of PAS domain-containing serine/threonine-protein kinase (Homo sapiens) (Q96RG2 whole entry, the tested form may be a part): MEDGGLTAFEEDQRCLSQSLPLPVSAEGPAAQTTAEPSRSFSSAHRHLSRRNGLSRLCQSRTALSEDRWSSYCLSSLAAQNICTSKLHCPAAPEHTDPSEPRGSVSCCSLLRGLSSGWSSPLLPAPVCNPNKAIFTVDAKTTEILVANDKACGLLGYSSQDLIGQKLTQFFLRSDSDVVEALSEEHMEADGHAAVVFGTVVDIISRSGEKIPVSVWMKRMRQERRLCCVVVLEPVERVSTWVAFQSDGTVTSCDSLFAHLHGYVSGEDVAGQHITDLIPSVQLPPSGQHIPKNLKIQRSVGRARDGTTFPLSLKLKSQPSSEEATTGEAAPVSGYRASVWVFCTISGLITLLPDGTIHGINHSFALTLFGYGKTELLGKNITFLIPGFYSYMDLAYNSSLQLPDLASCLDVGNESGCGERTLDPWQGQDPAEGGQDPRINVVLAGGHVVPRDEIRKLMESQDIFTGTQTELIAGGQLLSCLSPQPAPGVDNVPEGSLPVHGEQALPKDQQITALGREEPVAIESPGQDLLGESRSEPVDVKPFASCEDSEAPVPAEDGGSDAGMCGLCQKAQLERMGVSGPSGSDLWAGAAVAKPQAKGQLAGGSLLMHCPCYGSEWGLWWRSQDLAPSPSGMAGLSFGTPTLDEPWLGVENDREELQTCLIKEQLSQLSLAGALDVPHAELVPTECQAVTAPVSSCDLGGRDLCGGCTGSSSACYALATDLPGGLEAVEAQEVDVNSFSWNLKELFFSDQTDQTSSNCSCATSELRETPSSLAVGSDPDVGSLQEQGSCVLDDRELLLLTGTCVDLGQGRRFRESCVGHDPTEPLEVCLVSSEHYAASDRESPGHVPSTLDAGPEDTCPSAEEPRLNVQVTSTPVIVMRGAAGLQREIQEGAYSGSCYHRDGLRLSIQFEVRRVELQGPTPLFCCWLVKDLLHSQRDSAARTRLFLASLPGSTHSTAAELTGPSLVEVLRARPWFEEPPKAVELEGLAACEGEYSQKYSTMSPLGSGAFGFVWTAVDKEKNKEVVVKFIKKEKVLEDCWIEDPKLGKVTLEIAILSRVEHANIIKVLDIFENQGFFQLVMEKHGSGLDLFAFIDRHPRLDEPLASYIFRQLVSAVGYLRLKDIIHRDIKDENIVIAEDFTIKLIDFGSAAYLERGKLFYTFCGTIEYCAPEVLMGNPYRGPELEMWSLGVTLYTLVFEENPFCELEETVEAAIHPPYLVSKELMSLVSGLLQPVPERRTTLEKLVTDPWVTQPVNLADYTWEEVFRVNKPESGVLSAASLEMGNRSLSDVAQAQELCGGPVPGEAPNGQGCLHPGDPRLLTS

[17] = biological target: T1, Activin receptor type-1B (Homo sapiens); settings: at 1 µM
[18] = biological target: T4, AMP-activated protein kinase, AMPK (Homo sapiens) (UniProt P54646+O43741+P54619+Q9UGJ0+Q9Y478+Q13131+Q9UGI9); settings: at 1 µM
[19] = biological target: T4, AMP-activated protein kinase, AMPK (Homo sapiens); settings: at 10 µM
[20] = biological target: T5, Mitogen-activated protein kinase kinase kinase 5 (Homo sapiens) (UniProt Q99683); settings: at 1 µM
T5 sequence (whole entry): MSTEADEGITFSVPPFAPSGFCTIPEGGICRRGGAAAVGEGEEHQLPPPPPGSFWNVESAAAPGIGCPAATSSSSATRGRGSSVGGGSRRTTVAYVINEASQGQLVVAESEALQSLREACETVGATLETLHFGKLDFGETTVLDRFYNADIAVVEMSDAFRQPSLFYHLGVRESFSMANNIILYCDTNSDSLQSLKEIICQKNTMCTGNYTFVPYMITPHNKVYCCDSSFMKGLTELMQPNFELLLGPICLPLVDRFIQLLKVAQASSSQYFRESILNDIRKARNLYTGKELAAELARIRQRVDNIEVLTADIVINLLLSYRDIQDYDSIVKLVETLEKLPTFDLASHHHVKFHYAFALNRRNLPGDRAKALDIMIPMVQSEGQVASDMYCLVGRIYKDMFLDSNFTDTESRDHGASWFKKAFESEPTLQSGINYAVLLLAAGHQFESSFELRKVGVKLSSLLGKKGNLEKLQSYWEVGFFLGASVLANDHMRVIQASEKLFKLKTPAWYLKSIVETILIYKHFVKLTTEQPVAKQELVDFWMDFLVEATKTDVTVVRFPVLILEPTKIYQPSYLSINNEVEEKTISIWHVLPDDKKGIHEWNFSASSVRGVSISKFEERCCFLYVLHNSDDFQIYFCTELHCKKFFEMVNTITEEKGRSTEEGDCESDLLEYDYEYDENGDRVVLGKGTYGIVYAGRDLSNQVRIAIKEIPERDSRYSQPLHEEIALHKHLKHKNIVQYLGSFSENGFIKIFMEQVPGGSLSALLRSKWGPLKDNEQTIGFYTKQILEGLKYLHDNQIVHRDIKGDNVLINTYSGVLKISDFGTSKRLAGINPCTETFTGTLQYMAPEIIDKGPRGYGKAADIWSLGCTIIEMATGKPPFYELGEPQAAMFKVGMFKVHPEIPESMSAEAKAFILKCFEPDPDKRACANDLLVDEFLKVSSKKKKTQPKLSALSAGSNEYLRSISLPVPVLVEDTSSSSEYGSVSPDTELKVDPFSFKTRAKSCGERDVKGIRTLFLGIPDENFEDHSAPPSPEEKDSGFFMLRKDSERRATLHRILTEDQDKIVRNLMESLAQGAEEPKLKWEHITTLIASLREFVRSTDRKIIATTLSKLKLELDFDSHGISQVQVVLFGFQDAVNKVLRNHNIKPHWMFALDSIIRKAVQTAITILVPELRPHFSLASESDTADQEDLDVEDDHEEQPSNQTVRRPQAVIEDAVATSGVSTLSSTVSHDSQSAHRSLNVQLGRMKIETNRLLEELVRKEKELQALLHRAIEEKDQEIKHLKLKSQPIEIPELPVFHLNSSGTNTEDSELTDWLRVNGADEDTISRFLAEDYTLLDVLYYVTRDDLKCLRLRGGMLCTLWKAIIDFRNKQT

Sequence of Serine/threonine-protein kinase PAK 4 (Homo sapiens) (O96013 whole entry, looked up): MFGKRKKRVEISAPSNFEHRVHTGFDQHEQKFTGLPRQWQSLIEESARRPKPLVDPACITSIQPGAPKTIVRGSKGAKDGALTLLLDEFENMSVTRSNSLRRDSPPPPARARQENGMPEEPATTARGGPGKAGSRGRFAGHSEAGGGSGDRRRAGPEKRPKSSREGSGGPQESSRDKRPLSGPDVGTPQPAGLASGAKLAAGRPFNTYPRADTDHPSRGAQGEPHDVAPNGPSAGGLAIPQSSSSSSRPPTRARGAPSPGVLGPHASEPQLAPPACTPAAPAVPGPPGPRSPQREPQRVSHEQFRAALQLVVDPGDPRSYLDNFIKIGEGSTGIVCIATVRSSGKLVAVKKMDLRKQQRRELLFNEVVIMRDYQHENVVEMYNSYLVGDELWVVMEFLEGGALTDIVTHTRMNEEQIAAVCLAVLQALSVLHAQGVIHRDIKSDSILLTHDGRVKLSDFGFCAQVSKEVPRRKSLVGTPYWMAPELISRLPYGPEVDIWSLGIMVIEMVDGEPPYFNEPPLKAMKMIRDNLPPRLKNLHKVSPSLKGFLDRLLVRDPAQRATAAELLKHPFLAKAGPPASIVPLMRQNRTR

Row | Compound | residual activity [1] [%] | residual activity [2] [%] | residual activity [3] [%] | residual activity [4] [%] | residual activity [5] [%] | residual activity [6] [%] | residual activity [7] [%] | residual activity [8] [%] | residual activity [9] [%] | residual activity [10] [%] | residual activity [11] [%] | residual activity [12] [%] | residual activity [13] [%] | residual activity [14] [%] | residual activity [15] [%] | residual activity [16] [%] | residual activity [17] [%] | residual activity [18] [%] | residual activity [19] [%] | residual activity [20] [%]
1 | O=C1Cc2c([nH]c3ccc(Br)cc23)-c2ccccc2N1 | 25 | 3 | 35 | 17 | 24 | 3 | 88 | 56 | 72 | 75 | 44 | 13 | 2 | – | – | – | – | – | – | –
2 | CC(C)N(CCC(=O)c1ccc2ccccc2c1)Cc1ccccc1 | 88 | 79 | – | – | 68 | 63 | 74 | – | – | – | – | – | – | – | – | – | – | – | – | –
3 | NCCNc1ncc(C(N)=O)c(Nc2cccc(C(F)(F)F)c2)n1 | 49 | 9 | 48 | 9 | 70 | 16 | – | – | – | – | – | 45 | 13 | 63 | 18 | 40 | 136 | – | – | –
4 | O=C(CCCc1ccc(-c2ccccc2F)cc1)Nc1ccc(O)cc1 | 103 | 91 | 104 | 95 | 89 | 75 | 88 | 44 | 94 | 106 | 89 | 96 | 78 | 96 | 103 | 108 | 111 | 106 | 99 | 99
5 | CN(C)S(=O)(=O)c1ccc2c(c1)/C(=C/c1cc3c([nH]1)CCCC3)C(=O)N2 | 74 | 69 | – | – | 13 | 8 | 44 | 29 | 56 | 43 | 29 | 10 | 3 | 76 | 50 | – | 111 | 45 | 37 | –
6 | O=C(NC(NC(=S)Nc1ccc(F)c([N+](=O)[O-])c1)C(Cl)(Cl)Cl)C(c1ccccc1)c1ccccc1 (stereo unspecified) | 100 | 97 | – | 66 | 100 | 78 | 81 | 97 | 103 | 90 | 71 | – | 86 | – | 61 | 75 | 94 | 89 | 77 | –
7 | Nc1ncnc2c1c(-c1ccc(Oc3ccccc3)cc1)cn2C1CCCC1 | 89 | 64 | 76 | 44 | 4 | 1 | 76 | 27 | – | 99 | 61 | 83 | 67 | 91 | 63 | 43 | 125 | 94 | 63 | 90
8 | O=C1NC(=O)C(c2c[nH]c3ccccc23)=C1c1c[nH]c2ccccc12 | 98 | 65 | 99 | – | 73 | 21 | – | 44 | 75 | 72 | 15 | 83 | 24 | – | 77 | 39 | 114 | 66 | 10 | –
9 | CCCC(=O)Oc1ccc2[nH]c(C(=O)c3cc4ccccc4[nH]3)cc2c1 | 94 | 84 | 100 | – | 72 | 65 | 78 | 99 | 98 | 85 | 81 | 98 | 84 | 108 | 75 | 84 | 132 | 91 | 96 | –
10 | c1ccc(-c2cnc(Nc3ccc(OCCN4CCCC4)cc3)s2)cc1 | 105 | 76 | – | – | 68 | 16 | – | – | 115 | – | – | 74 | 27 | – | – | 62 | 131 | 81 | 28 | –
11 | Nc1n[nH]c2nc3ccccc3nc12 | 94 | 85 | 90 | 70 | 68 | 40 | 67 | 51 | – | 86 | 83 | 87 | 40 | 84 | 84 | – | – | 88 | 86 | –
12 | O=C(O)/C=C/c1cc(Br)c(Br)c(Br)c1Br | 108 | 101 | – | 82 | 79 | 63 | 88 | 87 | 85 | 101 | 56 | 102 | 94 | 102 | 76 | 6 | – | 94 | 76 | 98
13 | CCOC(=O)c1c(C)[nH]c(/C=C2\C(=O)Nc3ccccc32)c1C | 90 | 94 | – | – | 73 | 64 | 80 | 118 | 83 | 80 | 65 | 88 | 85 | 91 | 99 | 93 | 120 | 85 | 74 | –
14 | COc1ccc(Cl)cc1NC(=O)Nc1cc(C)nc2ccccc12 | 96 | 88 | 80 | 100 | 90 | 80 | 77 | 58 | – | 88 | 78 | 94 | 92 | 91 | 88 | 43 | – | – | 91 | –
15 | O=C1NC(=O)c2c1c1c3ccccc3[nH]c1n1cncc21 | 81 | 82 | – | 91 | 38 | 23 | 77 | 48 | – | 49 | 34 | 15 | 13 | 98 | 73 | 26 | 97 | 38 | 29 | 99
